About 83,000 compounds went through this panel and 20% of them were active in at least one assay; those are over-represented in the sample as a whole.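 48-hour exposure, single concentration, 96-well plates; percent growth endpoint where 0 means no net growth. Active: below 10.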 Values without a mark were called inactive. Active and inactive are the calls of the source.
Legend:
Assay in all cases: NCI-60 one-dose screen, 48 h (100 = growth as untreated, 0 = no growth, -100 = all killed)
Conditions in all cases: 10 µM unless noted
[1] = system: T-47D breast
[2] = system: BT-549 breast
[3] = system: MDA-MB-435 melanoma
[4] = system: SW-620 colon
[5] = system: MCF7 breast
[6] = system: HCT-116 colon
[7] = system: HCC-2998 colon
[8] = system: KM12 colon

Compound | growth [1] | growth [2] | growth [3] | growth [4] | growth [5] | growth [6] | growth [7] | growth [8]
COc1ccc(-c2nc3ccccn3c2/C=C/C(=O)c2cc(OC)c(OC)c(OC)c2)cc1OC | 2.52% (active) | -0.101% (active) | 20.3% | 14.6% | 4.01% (active) | 10.3% | 16.4% | 3.9% (active)
CSc1cccc([N+](=O)[O-])c1 | 90.1% | 104% | 100% | 108% | 108% | 100% | 108% | 113%
O=C(O)c1cc([N+](=O)[O-])ccc1Br | 101% | 91.5% | 98.5% | 104% | 95.8% | 99.5% | 104% | 101%
CCOC(CNC(=O)c1cccc([N+](=O)[O-])c1)OCC | 92.1% | 60.5% | 103% | 102% | 87.2% |  |  | 112%
CCN(CC)CCCNCc1cc(-c2ccccc2)nc2ccccc12 | 53.4% | 75.9% | 53.3% | 24.2% | 35.7% | 7.25% (active) |  | 82.6%
CCCCN(CC)CC(CC)Nc1cc(OC)cc2cccnc12 (stereo unspecified) | 110% | 110% | 102% | 108% | 98.5% | 105% |  | 107%
CCCCCCCCCCCCCC[n+]1cccc(C(N)=O)c1 | 49.8% | -49.9% (active) | -36.5% (active) | 0.686% (active) | 39.4% | 20.8% |  | -87.1% (active)
C#CC(OC(=O)N(C)C)(c1ccccc1)c1ccc(F)cc1 (stereo unspecified) | 100% | 111% | 120% | 107% | 113% | 105% |  | 107%
Nc1ccc(NC(=O)c2ccccc2)c2c1C(=O)c1ccccc1C2=O | 107% | 101% | 98.2% | 98.3% | 81.6% | 101% |  | 96%
C=C(C)[C@@H]1CC[C@]2(C(=O)NCCCCCCN(CCCN)CCCN)CC[C@]3(C)[C@H](CC[C@@H]4[C@@]5(C)CC[C@H](OCCCN)C(C)(C)[C@@H]5CC[C@]43C)[C@@H]12 | 85.3% [100 µM] | 118% [100 µM] | 89.6% [100 µM] | 7.33% [100 µM] (active) | 14.5% [100 µM] | 12.6% [100 µM] | 77.1% [100 µM] | 31.5% [100 µM]
NC1=NC(=O)NC1(c1ccccc1)c1ccccc1 | 80.3% | 131% | 104% | 99.2% | 99.8% | 99.9% |  | 103%
C#C[C@]1(O)CC[C@H]2[C@@H]3CC=C4c5nc(Nc6ccccc6[N+](=O)[O-])sc5CC[C@]4(C)[C@H]3CC[C@@]21C | 41.3% | 34% | 66.1% | 76% | 56.9% | 45.7% | 61.1% | 54.1%
CCn1cc(-c2cc(-c3ccc(Cl)cc3)nc(N)n2)c(-c2ccc(Br)cc2)n1 | 48.1% | 91.3% | 92.8% | 99.7% | 72.2% | 66.3% | 92.9% | 77.7%
COc1ccc2nc3cc(Cl)ccc3c(Nc3ccc(O)c(CN4CCCC4)c3)c2c1 | 35.8% | 79.2% | -61.5% (active) | -65.7% (active) | 43.4% | -45% (active) |  | 19.2%
CCCN1CC(c2ccc(OC)c(OC)c2)=C(c2cn(C(=O)OCC)c3ccccc23)C1=O | 36.5% | 58.6% | -10.5% (active) | 31.5% | 20.4% | 21% |  | 32.3%
N#C/C(C(=O)c1ccccc1)=C1/C(=O)Nc2ccccc21 | 97.1% | 48.3% | 97.6% | 95.9% | 89.1% | -50.4% (active) | 112% | 100%
Fc1cc2[nH]ncc2c2c3c(c(-c4cn[nH]c4)nc12)CCCC3 | -19.3% (active) | -17.3% (active) | 5.22% (active) | 5.91% (active) | 3.02% (active) | 5.6% (active) | 16.5% | 5.18% (active)

Compound | growth [1] | growth [2] | growth [3] | growth [4] | growth [5] | growth [6] | growth [7] | growth [8]
Cn1c(=O)c(C#N)c(-c2ccco2)n2c(S(=O)(=O)Cc3ccccc3)nnc12 | 90.6% | 73.7% | 83% | 99.5% | 74.9% | 75.8% |  | 93.7%
CCOC(=O)c1sc2nc(-c3cc(OC)c(OC)c(OC)c3)nc(N3CCOCC3)c2c1C | -6.97% (active) | 41.2% | 35.7% | 36.4% | 27.1% | 25.6% | 51.5% | 31.4%
CC(C)C1=NOC(=O)C1=Cc1cn(-c2ccccc2)nc1-c1ccc(Br)cc1 | 74.8% | 119% | 71.3% | 57.7% |  | 64.2% |  | 
N#CC1C(=O)NC(c2ccccc2[N+](=O)[O-])c2sc3c(F)cccc3c21 (stereo unspecified) | 2.51% (active) | 89.2% | 102% | 21.9% | 23.4% | 11% | 93.8% | 91.4%
Cc1ccc(S(=O)(=O)Nc2ccccc2)cc1N | 101% | 49.5% | 92.6% | 99.7% | 91.8% |  |  | 107%
O=c1[nH]c2cc(Cl)c(Cl)cc2n2cc3ncccc3c12 | 49% | 109% | 87% | 53.4% | 30.4% | 71.1% |  | 78.4%
CC(C)C1=NOC(=O)C1=Cc1cn(-c2cccnc2)nc1-c1ccccc1 | 92.6% | 125% | 95.1% | 88.8% |  | 81.2% | 111% | 102%
Cn1cc(-c2noc(C(=O)c3cn(C)c4ncccc34)n2)c2ccccc21 | 46% | 98.3% | 72.9% | 95.5% |  | 98.7% | 90.6% | 52%
O=C(O)CC1CCCCC1c1ccccc1 (stereo unspecified) | 104% | 96% | 115% | 111% |  | 98.4% | 106% | 110%
Cc1cnc(N)nc1OCCNC(=O)c1cccc(-c2ccc(S(=O)(=O)Nc3ccc4c(c3)N(C(=O)C3CC3)CCC4)cc2)c1 | 36.9% | 66.2% | 78.8% | 99.1% |  | 76.3% | 77.4% | 75.2%
Cn1cc(-c2nnc(-c3ccccc3)s2)c2cc(Br)cnc21 | 44% | 104% | 92.6% | 82.5% |  | 108% | 101% | 87.6%
Clc1ccc(/C=N/Nc2nc3ccccc3s2)c(Cl)c1 | 74.4% | 115% | 91.9% | 79.3% |  | 80.6% | 101% | 94%
CCn1cc(-c2ccnc(NCCNS(=O)(=O)c3cccc4ccccc34)c2)c(-c2cccc(O)c2)n1 | 85.9% | 109% | 96.1% | 118% |  | 87.3% | 122% | 99.1%
C=C(C)[C@@H]1CC[C@]2(COCCCN)CC[C@]3(C)[C@H](CC[C@@H]4[C@@](C)(CCCNCCCN)[C@H](C(=C)C)CC[C@]43C)[C@@H]12 | -60.6% [100 µM] (active) | -43.2% [100 µM] (active) | -68.5% [100 µM] (active) | -67% [100 µM] (active) |  | -31.7% [100 µM] (active) | -55% [100 µM] (active) | 
C1=C[C@H]2O[C@@H]1c1ccc3[nH]ccc3c12 | 110% | 108% | 0.425% (active) | 73.4% |  | 97.9% | 86.7% | 79.5%
CCCC[C@@H](C=O)NC(=O)[C@H](CC(C)C)NC(=O)[C@H](CC(C)C)NC(=O)OCc1ccccc1 | -42.7% (active) | -70.3% (active) | -4.11% (active) | -34.6% (active) |  | -58.5% (active) | -74.1% (active) | -51.4% (active)
